Consider 110 compounds from PubChem BioAssay AID411 (National Center for Advancing Translational Sciences (NCATS), 2006).

SMILES strings stand for the structures. Values joined by “and” are separate entries in the source; they are usually repeats but may differ in a detail not shown here. Equal values may be shown once. In all, about 72,000 compounds went through this assay and about 1,600 (2.2%) were called active. The call rests on the fitted dose curve; in most records, active means well fitted inhibition curve with a large enough effect; inconclusive means small, poorly fitted or top-dose-only effect; inactive means flat fitted curve, though single readings scatter. The list comes from a sample in which actives are over-represented; it also holds similar structures and randomly drawn compounds. A call without a number means that no potency is given here.
Potency means the concentration at half of the fitted maximal effect.

Sequence of Luciferin 4-monooxygenase (Photinus pyralis) (P08659 whole entry, looked up): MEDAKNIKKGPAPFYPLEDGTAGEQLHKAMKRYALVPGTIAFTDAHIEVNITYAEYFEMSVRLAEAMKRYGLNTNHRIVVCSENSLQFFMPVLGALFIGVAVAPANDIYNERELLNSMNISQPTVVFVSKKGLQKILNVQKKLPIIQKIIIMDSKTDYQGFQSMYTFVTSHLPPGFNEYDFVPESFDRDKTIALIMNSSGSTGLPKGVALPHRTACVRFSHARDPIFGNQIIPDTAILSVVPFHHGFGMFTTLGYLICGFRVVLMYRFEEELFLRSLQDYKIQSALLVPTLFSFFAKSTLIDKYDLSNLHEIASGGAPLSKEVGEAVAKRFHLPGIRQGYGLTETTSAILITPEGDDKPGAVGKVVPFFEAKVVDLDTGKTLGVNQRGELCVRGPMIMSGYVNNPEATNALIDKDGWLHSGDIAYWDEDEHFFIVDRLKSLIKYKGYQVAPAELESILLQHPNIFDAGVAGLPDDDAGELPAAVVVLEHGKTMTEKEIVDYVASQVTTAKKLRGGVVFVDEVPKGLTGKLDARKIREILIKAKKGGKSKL

The target of this assay is Luciferin 4-monooxygenase (Photinus pyralis) (UniProt P08659). Put plainly: qHTS Assay for Inhibitors of Firefly Luciferase. Further: nearly all actives have a fitted effect of over 40% in size. To be noted: purified firefly luciferase, luminescence, 8 min; series mostly up to 57.1 µM. Put shortly:
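Here, luciferase activity is measured as luminescence following an 8 min room-temperature reaction at 10 uM ATP, pH 7.2. Every library sample is titrated.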
On the technique in general: In qHTS, concentration-response curves come from the screen itself.
Consider `Cc1ccnc(N2CCCC(C(=O)Nc3cc(F)ccc3C)C2)n1` (stereo not given), for which the Potency result is “inactive”.

As to `CCOC(=O)NCc1ccc2c(c1)OCO2`, the Potency entry was “inactive”.

With `O=C(Nc1ccc(Oc2ccccc2)cc1)c1ccco1`, the Potency was 15.8 µM (active).

For the compound `c1ccc(COc2nsnc2N2CCOCC2)cc1`, the Potency entry is “inactive”.

`NC(=O)c1ccccc1NC(=O)c1ccccc1F`: the Potency entry was “inactive”.

As to `c1coc(-c2nc3nc4ccccc4n3nc2-c2ccco2)c1`, the Potency entry is “inactive”.

`COc1ccc(NC(=O)c2cccc(NC(=O)c3ccco3)c2)c(OC)c1`: the Potency result is “inactive”.

For `CC(C)(C)NC(=O)c1cc(NC(=O)c2ccco2)cc(NC(=O)c2ccco2)c1`, the Potency result is “inactive”.

As to `C=CCn1c(SCn2nnc3ccccc3c2=O)nnc1-c1ccc(Cl)cc1`, the Potency entry is “inactive”.

Regarding `CCn1c(=N)n(CC(=O)c2cccc(OC)c2)c2ccccc21`, the Potency result was “inactive”.

As to `COc1ccc(-n2c(C)cc(C(=O)CSc3nnc(-c4cccs4)o3)c2C)cc1`, the Potency entry was “inactive”.

For the compound `O=C(Nc1ccc2c(c1)OCCO2)c1ccncc1`, the Potency entry is “inactive”.

As for `COc1ccc(Br)c2c1C[C@H](C(=O)O)CC2`, the activity change, negative = inhibition was 3.64% [at 11.4 µM] (inactive).

With `COc1ccccc1N1CCN(C(=O)c2cc(-c3ccc(Br)cc3)on2)CC1`, the Potency entry was “inactive”.

On to `O=C(OC1CCOC1=O)c1ccc(-c2nc3ccccc3s2)s1` (stereo not given), for which the Potency was 2.51 µM (active).

As to `O=C(Oc1ccccc1)c1ccc2nccnc2c1`, the Potency result is “inactive”.

On to `COc1ccc(C2CC(c3ccccc3)Nc3ncnn32)cc1` (stereo not given), for which the Potency entry is “inactive”.

Regarding `COC(=O)c1ccc(NCC(=O)c2ccccc2)cc1`, the Potency is 7.94 µM (active).

Regarding `O=C(NCCCNCc1ccccc1)c1ccc(/C=N/O)nc1`, the Potency entry is “inactive”.

Consider `Cc1ccnc(N2CCC(C(=O)NC3CCCCCC3)CC2)n1`, for which the Potency result was “inactive”.

As to `O=C1CCCC2=C1C(c1cccs1)n1nc(SCc3ccccc3)nc1N2` (stereo not given), the Potency entry was “inactive”.

As for `COc1ccc(-c2nnc(SCC(=O)c3cccs3)o2)c(OC)c1`, the Potency is 12.6 µM (active).

As for `CC1CCC(NC(=O)c2ccc(N3CCCC3=O)cc2)CC1` (stereo not given), the Potency entry is “inactive”.

Turning to `N#CCCN(CCC#N)c1nnc(-c2ccccc2)s1`, the Potency result is “inactive”.

Regarding `O=C(O)C1CC=CCC1C(=O)NCCc1ccccc1` (stereo not given), the Potency entry was “inactive”.

Turning to `COc1ccc(OC)c(N=Cc2c(O)[nH]c3ccccc23)c1`, the Potency result was “inactive”.

For the compound `O=C(c1ccco1)N1CCC[C@@]2(CCN(Cc3nccs3)C2)C1`, the activity change, negative = inhibition was 2.02% [at 11.4 µM] (inactive).

With `CCCC(=O)N1c2ccc(-c3csc(N)n3)cc2CC1C` (stereo not given), the Potency was 12.6 µM (active).

On to `COC(=O)c1ccc(NC(=O)c2ccco2)cc1`, for which the Potency was 20 µM (active).

`CC(=O)N1CSCC1C(=O)O` (stereo not given): the Potency entry was “inactive”.

As for `Cn1cccc1Cc1nnc(SCC(=O)NCc2ccc3c(c2)OCO3)n1CCc1ccccc1`, the Potency entry is “inactive”.

Consider `COc1cccc(OC)c1C(=O)Nc1nnc(C(C)C)s1`, for which the Potency entry is “inactive”.

Regarding `CCOC(=O)c1nnn(-c2nonc2OC)c1-c1ccccc1`, the Potency entry was “inactive”.

Take `O=C(Nc1ccc(NC(=O)c2cccs2)cn1)c1ccco1`: the Potency is 5.01 µM (active).

`CCN(Cc1ccncc1)C(=O)[C@@H](CO)c1ccccc1`: the Potency entry is “inactive”.

`O=S(=O)(c1ccc(Sc2nnc3ccccn23)nc1)N1CCOCC1`: the Potency entry was “inactive”.

For the compound `CCOc1ccc(NCCC(=O)c2ccc3c(c2)OCO3)cc1`, the Potency entry is “inactive”.

Take `COCCCNC(=O)CSc1nc2ccc(N3CCOCC3)cc2c(=O)n1CCc1ccccc1`: the Potency entry was “inactive”.

Take `CCCCN(CCCC)CCC(O)c1cc2c(Cl)cc(Cl)cc2c2cc(C(F)(F)F)ccc12` (stereo not given): the Potency entry is “inactive”.

In the case of `ClC(Cl)(Cl)C(N1CCN(c2ccccc2)CC1)N1CCN(c2ccccc2)CC1`, the activity change, negative = inhibition is 2.2% [at 11.4 µM] (inactive).

As for `O=C(Nc1ccc(Cl)cn1)Nc1cccs1`, the Potency entry was “inactive”.

`O=C(c1cccs1)N1CCC(c2nc3ccccc3s2)CC1`: the Potency result is “inactive”.

As to `O=C(c1cc(-c2cccs2)on1)N1CCCCC1`, the Potency is 15.8 µM (active).

Take `Cc1ccsc1C(=O)OCC(=O)c1cc(C)n(CC2CCCO2)c1C` (stereo not given): the Potency was 1 µM (active).

`CCOC(=O)c1c(C)[nH]c(C(=O)COc2ccc3c(c2)OCO3)c1C`: the Potency result was “inactive”.

Regarding `C[N+](C)(C)CCCCCNCC12CC3CC(CC(C3)C1)C2`, the Potency result is “inactive”.

As for `CN1CCN(S(=O)(=O)c2ccc(NC(=O)c3ccco3)cc2)CC1`, the Potency result was “inactive”.

Regarding `O=C1C[C@@H](O)[C@@H](O)[C@H]2[C@@H]3C(=O)N(Cc4ccc5c(c4)OCO5)C(=O)[C@@H]3CC[C@H]12`, the activity change, negative = inhibition is 1.52% [at 11.4 µM] (inactive) and -0.708% [at 11.4 µM] (inactive).

`CCOC(=O)c1cc2cc(-c3c(C(=O)OCC)oc4cc(O)cc(O)c4c3=O)ccc2o1`: the Potency entry was “inactive”.

On to `Cc1nc2ccccc2c(=O)n1CCCn1ccnc1`, for which the Potency entry is “inactive”.

As for `CCOc1cc2c(cc1OCC)C(C(=O)O)C(c1ccc(OC)c(O)c1)N(C)C2=O` (stereo not given), the Potency entry was “inactive”.

`COc1ccc2[nH]c3ccc(OC)cc3c2c1`: the Potency is 20 µM (active).

With `O=S(=O)(NCCNS(=O)(=O)c1ccccc1)c1ccccc1`, the Potency entry was “inactive”.

For `Cc1c(S(=O)(=O)O)ccc(N=Nc2c(O)c(C(=O)O)cc3ccccc23)c1Cl`, the activity change, negative = inhibition is -2.84% [at 11.4 µM] (inactive).

Take `CCOc1cc(NC(=O)c2ccco2)c(OCC)cc1NC(=O)COc1ccccc1`: the Potency entry is “inactive”.

Regarding `CN(c1nc2ccccc2n2c(-c3ccco3)nnc12)S(=O)(=O)c1ccccc1`, the Potency entry was “inactive”.

For `CCCC(=O)N(CCc1ccccc1)Cc1nc2ccccc2c(=O)[nH]1`, the Potency entry is “inactive”.

As for `CC(=O)N1CCN(C(=O)c2cccc(S(=O)(=O)Nc3ccc(C)cc3)c2)CC1`, the Potency result is “inactive”.

In the case of `CCc1cccc(C)c1NC(=O)CSc1nnc(-c2ccco2)n1N`, the Potency entry is “inactive”.

For `CCOC(=O)C1=C(C)NC(=O)N(C(C)=O)C1c1ccc(Cl)cc1` (stereo not given), the Potency entry was “inactive”.

For the compound `Cc1ccc2oc(=O)c3cnn(CC(=O)N4CCCCCC4)c3c2c1`, the Potency entry was “inactive”.

As for `CCOc1ccc(-c2nnc(-c3ccco3)o2)cc1`, the Potency was 7.94 µM (active).

With `CCOc1ccc(N=C2SC(C(=O)O)CC(=O)N2C)cc1` (stereo not given), the Potency result is “inactive”.

As for `Cc1ccnc(NC(=O)c2ccc(NC(=O)c3ccco3)cc2)c1`, the Potency was 25.1 µM (active).

Turning to `COC(=O)c1ccc(NC(=O)C(C)N2C(=O)c3ccccc3C2=O)cc1` (stereo not given), the Potency result is “inactive”.

Take `CCCOC(=O)Nc1ccccc1C(N)=O`: the Potency result is “inactive”.

Consider `CC(C)C(=O)N1CCN(c2nc(-c3ccccc3)c3c(c2C#N)CC(C)(C)OC3)CC1`, for which the Potency entry is “inactive”.

With `Cc1nn(Cc2ccccc2)c(Cl)c1C(=O)OC1CCOC1=O` (stereo not given), the Potency result was “inactive”.

For the compound `O=C(Nc1ncccn1)c1cccs1`, the Potency entry is “inactive”.

Regarding `CN(c1ccc(C(=O)NCCC2=CCCCC2)cc1)S(C)(=O)=O`, the Potency entry is “inactive”.

As for `Cc1cc(C)c2c(n1)nn1c(N3CCOCC3)cc(C)nc21`, the Potency entry is “inactive”.

Turning to `CCN(CC)C(=O)CCC(=O)Nc1ccc(C(=O)OC)cc1`, the Potency result is “inactive”.

With `CCc1nnc(NC(=O)c2cccs2)s1`, the Potency entry was “inactive”.

In the case of `COc1cccc(NS(=O)(=O)c2ccc3[nH]cc(C(=O)NCCCOC(C)C)c(=O)c3c2)c1`, the Potency entry was “inactive”.

For the compound `CC(C)(C)c1ccc(C(=O)CSc2ncn[nH]2)cc1`, the Potency was 15.8 µM (active).

For `COc1ccc(C(=O)Cn2nnc(-c3ccc(N4CCOCC4)cc3)n2)cc1OC`, the Potency is 10 µM (active).

For the compound `CC(C)(C)c1csc(NC2=NS(=O)(=O)c3ccccc32)n1`, the Potency was 7.94 µM (active).

Regarding `CC(=O)N1CCC2(CCCN(Cc3ccccc3)C2)CC1`, the activity change, negative = inhibition is -1.06% [at 11.4 µM] (inactive).

Turning to `CC(C)CCNC(=O)C(C)N(C(=O)Cn1nnc(-c2ccc(F)cc2)n1)C1CCCC1` (stereo not given), the Potency result was “inactive”.

On to `COC(=O)c1sc(NC(=O)c2ccc(OC)cc2OC)nc1C`, for which the Potency was 0.0794 µM (active).

On to `COCCNc1ncnc2ccc(-c3cccnc3)cc12`, for which the activity change, negative = inhibition is -1.48% [at 2.29 µM] (inactive).

`COc1ccc(OC)c(C(=O)CSc2nnc(-c3cccs3)o2)c1`: the Potency entry was “inactive”.

In the case of `O=C(c1cc(-c2ccccc2O)on1)N1CCCC1`, the Potency entry was “inactive”.

`COC(=O)c1[nH]c2ccccc2c1NS(=O)(=O)c1ccc(OC)cc1OC`: the Potency entry is “inactive”.

For the compound `O=C(c1cc(-c2cccc(O)c2)on1)N1CCc2ccccc2C1`, the Potency entry is “inactive”.

`O=C(C1CCN(S(=O)(=O)Cc2ccccc2)CC1)N1CCCc2ccccc21`: the Potency entry is “inactive”.

On to `CC1CCCN(c2ccc(C(=O)NCCc3ccccc3)cn2)C1` (stereo not given), for which the Potency was 15.8 µM (active).

As to `COc1ccc2nc(NC(=O)c3ccc(Br)s3)sc2c1`, the Potency was 12.6 µM (active).

As for `CCn1c(SCC(=O)Nc2nc3ccc(OC)cc3s2)nnc1-c1ccoc1C`, the Potency entry was “inactive”.

On to `COC(=O)c1cc(Cl)c(NC(=O)c2ccco2)cc1OC`, for which the Potency entry is “inactive”.

As for `CC(C)Cc1cc(C(=O)Nc2cc(Br)ccc2O)no1`, the Potency was 12.6 µM (active).

For `CNC(=O)c1ccc2nc(NC(C)=O)sc2c1`, the Potency entry is “inactive”.

As for `CCOC(=O)c1nc(-c2ccc3c(c2)OCO3)[nH]c1C`, the Potency was 15.8 µM (active).

Take `OCCCNCc1ccccn1`: the activity change, negative = inhibition is 3.67% [at 11.4 µM] (inactive).

Consider `O=C(c1ccc([N+](=O)[O-])cc1)[C@@H](Br)[C@@H](Br)c1ccnc2ccccc12`, for which the activity change, negative = inhibition was -0.655% [at 11.4 µM] (inactive).

`O=C(O)C1CCN(c2ncnc3ccc(-c4ccccc4C(F)(F)F)cc23)CC1`: the activity change, negative = inhibition was 0.203% [at 2.29 µM] (inactive).

Consider `Cc1cc(NC(=O)c2cc(-c3cccs3)on2)nn1Cc1ccc(Cl)cc1`, for which the Potency entry was “inactive”.

With `CC(C)c1nc(-c2ccccn2)no1`, the Potency entry was “inactive”.

Turning to `Cc1ccc(C(=O)N2CCCCCC2)cc1Br`, the Potency result was “inactive”.

Regarding `CCOC(=O)C1CCCCN1Cc1ccc(OC)c(OC)c1OC` (stereo not given), the Potency entry is “inactive”.

As to `COc1ccc(OCC(=O)OCCN(C)C)cc1`, the Potency entry was “inactive”.

`COc1c(Br)cc2c(C)c(C(=O)N3CCOCC3)oc2c1Br`: the Potency entry was “inactive”.

With `CC(NCCO)C(=O)C12CC3CC(CC(C3)C1)C2` (stereo not given), the Potency result is “inactive”.

For `CN(C)CCCNc1c2c(c(C#N)c3nc4ccccc4n13)CCC2`, the Potency result is “inactive”.

`CCOC(=O)c1[nH]c2ccc(OC)cc2c1NC(=O)N1CCOCC1`: the Potency result was “inactive”.

Turning to `O=C(O)c1ccc(NC(=O)c2cccs2)cc1`, the Potency entry was “inactive”.

Take `O=C(Oc1ccc(-c2nc(-c3ccccn3)no2)cc1)c1ccccc1`: the Potency was 2.51 µM (active).

Regarding `O=C(c1cnn2ccccc12)N1CCc2ccccc21`, the Potency was 12.6 µM (active).

With `CC(=O)/C(C)=N\O`, the Potency result was “inactive”.

For `C(=C\c1ccccc1)/CSc1nnc(-c2cccnc2)n1Cc1ccco1`, the Potency result was “inactive”.
